GPR151 ag: human GPR151 activation | AID 1508602 | Q8TDV0 | activation, % at 11.2 µM | hit rate 1% among 650,000 | PathHunter beta-arrestin GPR151 cells, luminescence; in the data active = activation above about 4.9%
FBW7 activator: human FBW7 E3 ligase activation, primary screen | AlphaScreen FBW7–phospho-cyclin E peptide binding, activator screen | hit rate 0.13% among 650,000 | normalized activity (activation), % at 26.1 µM; in the data active = normalized activity above about 1.9%;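 note: purified mutant Fbw7 with reduced substrate affinity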
TEAD-YAP inh: TEAD-YAP interaction inhibition; HEK-TIYL cells, TEAD-Gal4/YAP UAS-luciferase luminescence; inhibition, % at 9.12 µM; hit rate 1.4% among 640,000; in the data active = inhibition above about 32%
MITF inh: blocks human microphthalmia-associated transcription factor; O75030; AlphaScreen MITF homodimerization, bead proximity signal; inhibition, % at 2.6 µM; hit rate 0.91% among 650,000; in the data active = inhibition above about 50%
Target sequence (O75030 whole entry, looked up): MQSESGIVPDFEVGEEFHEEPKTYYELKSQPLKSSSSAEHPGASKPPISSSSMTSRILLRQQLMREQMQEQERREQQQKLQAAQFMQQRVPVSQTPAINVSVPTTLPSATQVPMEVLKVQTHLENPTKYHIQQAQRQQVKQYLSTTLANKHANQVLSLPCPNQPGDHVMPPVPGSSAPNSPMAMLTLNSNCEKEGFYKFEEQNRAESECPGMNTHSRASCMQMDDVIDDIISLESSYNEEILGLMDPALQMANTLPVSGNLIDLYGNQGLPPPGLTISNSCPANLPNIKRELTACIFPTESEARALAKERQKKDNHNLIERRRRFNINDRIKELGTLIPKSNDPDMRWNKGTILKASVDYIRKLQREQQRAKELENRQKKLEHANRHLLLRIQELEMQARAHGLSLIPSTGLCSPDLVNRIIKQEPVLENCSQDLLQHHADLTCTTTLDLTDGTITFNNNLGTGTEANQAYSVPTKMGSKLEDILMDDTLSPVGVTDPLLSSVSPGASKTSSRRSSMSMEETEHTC
MITF confirm: confirmation of human MITF inhibitors; shares compounds with MITF inh; AlphaScreen MITF homodimerization, biotin/His-MITF beads; inhibition, % at 2.6 µM; hit rate 16% among 4,700; AID 1259372;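 active = inhibition above a cutoff derived from the DMSO control wells, cut at about 28% in these data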;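 note: inhibitors lower the bead chemiluminescence by keeping MITF from dimerizing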
AlphaScreen DR: optically interferes with AlphaScreen signal in dose response. shares compounds with MITF inh. AlphaScreen optical interference counterscreen, cell-free. IC50, µM. hit rate 6% among 480. AID 1259373; call rule not given here
AlphaScreen intf2: AlphaScreen optical interference, counter-screen. shares compounds with MITF inh. LysRS AlphaScreen counterscreen, signal interference, triplicate. inhibition, % at 2.6 µM. hit rate 7.6% among 4,700. AID 1259376;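 active = inhibition above a cutoff derived from the DMSO control wells, cut at about 30% in these data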
Of the large screens only hits and unclear results are named; the others gave an inactive call (follow-up assays come after a bar, where shown). The list is not random: actives were taken first. Their share in the collection is about 3.5%.

O=C1CC(N2CCN(c3nc4ccccc4s3)CC2)C(=O)N1 (stereo not drawn)	none
COc1cc(C(=O)Nc2c3c(nn2-c2ccc(F)cc2)CS(=O)(=O)C3)cc(OC)c1OC	none
COc1cc(CN2CCN(Cc3cccc(Br)c3)CC2)cc2c1OCO2	MITF inh 65 | MITF confirm inactive | AlphaScreen intf2 inactive
CCN1CCN(CC(O)COC(c2ccccc2)c2ccccc2C)CC1 (stereo not drawn)	MITF inh 88 | MITF confirm inactive | AlphaScreen intf2 inactive
CCCNC(=O)C(=O)NCC1OCCCN1S(=O)(=O)c1ccc(F)c(C)c1 (stereo not drawn)	none
CCOC(=O)c1cnc2c(OC)cccc2c1Nc1cc(OC)c(OC)c(OC)c1	TEAD-YAP inh 56
CC(C)N(Cc1ccccc1)C(=O)COC(=O)c1ccc(NC(N)=O)cc1	none
O=C(NCCCN1CCCC1=O)c1cccc(NCCN2CCOCC2)n1	none
c1ccc(Cn2nnnc2CN2CCC(n3cnc4cccnc43)CC2)cc1	none
CCC(C)NCCCOc1cccc(Br)c1 (stereo not drawn)	MITF inh 80 | MITF confirm inactive | AlphaScreen intf2 inactive
COc1ccc(Cc2nnc(N/N=C/c3c(CO)cnc(C)c3O)[nH]c2=O)cc1OC	MITF inh 111.5 | MITF confirm 107.3 | AlphaScreen intf2 99.9
CCc1ccc(CN2CCN(Cc3cc(OC)c(OC)cc3OC)CC2)cc1	MITF inh 63.4 | MITF confirm inactive | AlphaScreen intf2 inactive
COc1ccc2nc3c(cc2c1)c(N)nn3C(=O)c1ccc([N+](=O)[O-])cc1Cl	none
CCc1ccc(CN(C)CCc2ccccn2)cc1	MITF inh 89 | MITF confirm inactive | AlphaScreen intf2 inactive
Cc1ccc(NC(=O)CN2CCC(C(=O)NCc3ccccn3)CC2)cc1	none
O=C(NCCc1ccc(O)cc1)c1ccnc(-c2cccs2)c1	MITF inh 51 | MITF confirm 51 | AlphaScreen DR inactive | AlphaScreen intf2 inactive
NS(=O)(=O)c1ccccc1C(=O)N/N=C(/CCC(=O)O)C(=O)O	none
Nc1ccc(-c2cnc3c(N4CCN(C(=O)c5ccco5)CC4)nccn23)cc1	none
CC1Cc2nc(SCC(=O)Nc3cccc4ccccc34)n(C)c(=O)c2S1 (stereo not drawn)	none
N#C/C(=C\c1ccc(N2CCOCC2)cc1)c1nc2ncc(Br)cc2[nH]1	none
COc1ccc2oc(=O)cc(CN3CCCCC3)c2c1	none
Cc1ccccc1CN1CCN(S(=O)(=O)c2ccc(Cl)cc2)CC1	MITF inh 53.1 | MITF confirm inactive | AlphaScreen intf2 inactive
O=C(NC1CCCCC1)c1cccc(N2CCCC2=O)c1	none
CCN(CC)CCCNC(=O)c1[nH]c(C)c(C(=O)NC2CCCCC2)c1C	MITF inh 89.5 | MITF confirm inactive | AlphaScreen intf2 inactive
CC(C)(C)NC(=O)c1cccc(NC(=O)CCC(=O)O)c1	none
CCCn1c(=S)[nH]c2cc(C(=O)NCCOC)ccc2c1=O	none
COC(=O)c1sccc1NC(=S)Nc1ccc(F)cc1	none
C/C=C/c1ccc(OCCOCCNC(C)CC)c(OC)c1 (stereo not drawn)	MITF inh 70 | MITF confirm inactive | AlphaScreen intf2 inactive
COc1ccc(C(=O)CCN2CCC(c3ccccc3)C2)cc1OC (stereo not drawn)	none
COc1ccc2nc(-c3ccco3)c(-c3ccco3)nc2c1	MITF inh 52 | MITF confirm 66 | AlphaScreen DR inactive | AlphaScreen intf2 inactive
COc1cc(OC)c(OC)cc1CN1CCC(N2CC(C)OC(C)C2)CC1 (stereo not drawn)	MITF inh 89 | MITF confirm inactive | AlphaScreen intf2 inactive
CCC(C)NCCOCCOc1ccc(OC)cc1 (stereo not drawn)	MITF inh 84.3 | MITF confirm inactive | AlphaScreen intf2 inactive
c1ccc(Oc2cccc(OCCN3CCNCC3)c2)cc1	MITF inh 71 | MITF confirm inactive | AlphaScreen intf2 inactive
COc1cccc(C2C(C(=O)OC(C)C)=C(C)NC3=C2C(=O)CC(C)(C)C3)c1OC (stereo not drawn)	MITF inh 64.2 | MITF confirm inactive | AlphaScreen intf2 inactive
COc1cc(OC)nc(Oc2cccnc2C(=O)NNc2ccccc2)n1	MITF inh 54 | MITF confirm 36 | AlphaScreen intf2 70
NCc1ccc(C(=O)NC(c2ccc(Cl)cc2)c2nc3ccc(-c4cn[nH]c4)cc3c(=O)[nH]2)cc1 (stereo not drawn)	none
O=C(/C=C/c1ccccc1)c1c(O)c2ccccc2[nH]c1=O	none
CC(=O)c1cccc(N2C(=O)c3ccc(C(=O)OCC(=O)c4ccc([N+](=O)[O-])cc4)cc3C2=O)c1	MITF inh 60 | MITF confirm inactive | AlphaScreen intf2 inactive
O=C(CNCCc1ccccc1)NCc1ccc2c(c1)OCO2	MITF inh 73 | MITF confirm inactive | AlphaScreen intf2 inactive
COc1cc(N)c2nccc(C)c2c1OC	MITF inh 97.4 | MITF confirm 118.6 | AlphaScreen intf2 59.3
O=C1NC(=S)NC(=O)C1=Cc1cccc(OCc2ccc(C(=O)O)cc2)c1	none
COc1cc(OC)c(OC)cc1CN1CCN(Cc2ccc(C)cc2)CC1	MITF inh 63.2 | MITF confirm 71.3 | AlphaScreen DR inactive | AlphaScreen intf2 inactive
O=[N+]([O-])c1ccccc1CN1CCN(C2CCCC2)CC1	MITF inh 72.9 | MITF confirm inactive | AlphaScreen intf2 inactive
COCCCNc1ccc([N+](=O)[O-])cc1C(=O)Nc1cccc(C)n1	MITF inh 52.1 | MITF confirm inactive | AlphaScreen intf2 inactive
COc1ccc(CNCc2ccco2)cc1OCc1ccccc1	none
COc1ccc(Br)cc1/C=C1\SC(=S)N(C)C1=O	none
COC(=O)c1sc(NC(=O)CSc2ncccc2-c2nc3ccccc3[nH]2)nc1C	none
COc1ccc(/C=C/C(=O)C(C)(C)O)cc1	MITF inh 58 | MITF confirm inactive | AlphaScreen intf2 inactive
Cc1cc(NC2CCCCC2)nc(-c2ccccc2O)n1	MITF inh 79 | MITF confirm inactive | AlphaScreen intf2 inactive
O=C(c1ccccc1)N1CCCn2c1nc1ccccc12	none
C/C(=N\Nc1nc2ccccc2o1)c1ccccn1	MITF inh 55 | MITF confirm inactive | AlphaScreen intf2 inactive
Cc1ccc(C(=O)O)cc1-c1ccc(/C=C2/SC(=O)NC2=O)o1	none
CCS(=O)(=O)N1CCN(Cc2c[nH]c3ccccc23)CC1	MITF inh 51 | MITF confirm inactive | AlphaScreen intf2 inactive
COC1CCN(c2ncn(-c3ccc(Nc4nccc(-c5cc(F)cc(N(C)C)c5)n4)cc3)n2)CC1	none
O=C(C[n+]1cccc2ccccc21)c1ccc(-c2ccccc2)cc1	none
CC(C)(C)OC(=O)N1C(C(=O)O)CSC1c1cc2c(cc1[N+](=O)[O-])OCO2 (stereo not drawn)	MITF inh 60 | MITF confirm 72 | AlphaScreen DR inactive | AlphaScreen intf2 inactive
COc1ccc(-c2cc(CC(=O)NC3CCCC3)no2)cc1OC	none
CN(C)CCCN(CCCN(C)C)Cc1ccc(Br)cc1	MITF inh 53.8 | MITF confirm inactive | AlphaScreen intf2 inactive
Cc1nc2cnc(-c3ccc(O)cc3)cn2c1NC(=O)c1cccs1	none

Screens as filed in PubChem BioAssay.
